Screening results (PubChem BioAssay)
Tau fluor cs – counter-screen for tau fibril formation inhibitors; Potency, µM (series often up to 57.7 µM), for the others: at the top dose activity change, negative = decrease; tau K18 P301L Alexa594 fluorescence, heparin fibrillization; 0.93% of 280,000 active; AID 1463; further: potency means the concentration at half of the fitted maximal effect; nearly all actives have a fitted effect of over 55% in size
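Human K18 P301L tau (15 uM unlabeled plus 0.24 uM Alexa 594-labeled, final) in 100 mM sodium acetate pH 7 was mixed with compound and 20 uM heparin and incubated 6 hr at 37 C.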
Tau ThT inhib – inhibitors of human tau fibril formation, thioflavin T binding | Potency, µM (highest dose often 57.4 µM), for inactives: at the top dose activity, negative = inhibition, actives largely listed as inhibitors | recombinant tau K18 P301L (four-repeat tau fragment), heparin-induced fibrillization, ThT fluorescence | P10636 | 2.1% of 270,000 active | AID 1460; further: potency means the concentration at half of the fitted maximal effect; nearly all actives have a fitted effect of over 55% in size
Target sequence (P10636 561-689 P618L limits assumed): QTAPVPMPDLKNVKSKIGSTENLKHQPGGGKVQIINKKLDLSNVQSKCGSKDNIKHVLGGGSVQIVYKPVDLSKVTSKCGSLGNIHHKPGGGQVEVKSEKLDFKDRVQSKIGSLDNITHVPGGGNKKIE
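Aggregation was driven by heparin (20 uM final) acting on recombinant tau […] bearing P301L in 100 mM sodium acetate pH 7; fibrils were detected with Thioflavin T.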
USP1-UAF1 inh – blocks the human USP1/UAF1 deubiquitinase complex | recombinant USP1/UAF1, Ub-Rhodamine cleavage fluorescence | Potency, µM (highest dose often 57.1 µM), without a hit: top-dose activity change, negative = inhibition, most hits filed as inhibitors | 0.23% of 390,000 active | AID 743255; further: potency means the concentration at half of the fitted maximal effect; nearly all actives have a fitted effect of over 60% in size
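USP1/UAF1 complex (1 nM) preincubated 15 min at room temperature with compound, then Ub-Rho substrate (150 nM final) added. Kinetic fluorescence at 480/540 nm over 6 reads at 60 s intervals; 50 mM HEPES pH 7.8, 0.5 mM EDTA, 0.1 mg/ml BSA, 1 mM TCEP, 0.01% Tween-20.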
Coupling enz – coupling enzyme interference in Giardia aldolase counter-screen; AID 2472; 0.67% of 290,000 active; coupling enzyme system counterscreen, AmpLite Red fluorescence; activity change, negative = inhibition, % at 58.2 µM, hits read low; in the data active means activity change below about -30%
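Fluorescence at 525 nm excitation and 598 nm emission measured inhibition of the coupled detection system without aldolase. Compounds (at 57.5 uM final) were preincubated 10 min at room temperature with coupling enzyme reagent before a 20 min substrate/AmpLite Red step.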
Tau FP inhib – tau fibrillization inhibition (FP) | 0.39% of 280,000 active | AID 1468 | K18 P301L tau heparin fibrillization, Alexa594 FP, 6 h | Potency, µM (series often up to 57.7 µM), inactives show top-dose activity, negative = inhibition, actives largely listed as inhibitors; further: potency means the concentration at half of the fitted maximal effect; nearly all actives have a fitted effect of over 55% in size
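Human tau K18 […] P301L fragment, 15 uM unlabeled plus 0.24 uM Alexa 594-labeled tau (final), with compound and 20 uM heparin in 100 mM sodium acetate pH 7; 6 hr at 37 C, then Alexa 594 FP read.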
* = called active by the depositor; u = inconclusive; x = not tested or not shown; [ ] = dose if it differs, or a comment. The list is not random: actives were taken first. Their share in the collection is about 2.3%. Unless noted, the call rests on the fitted dose curve; in most records, active means well fitted curve in the direction sought with a large enough effect; inconclusive means small, poorly fitted or top-dose-only effect, or another doubt; inactive means no such curve, though single readings can be large; an effect the other way counts as inactive or inconclusive. On the % scale 0 is the no-effect control and ±100 the full control effect.

SMILES	Tau fluor cs	Tau ThT inhib	USP1-UAF1 inh	Coupling enz	Tau FP inhib
CCOc1ccc(-c2[nH]ncc2-c2ccccc2)c(O)c1	x	x	-8%	x	x
O=c1c(O)c(-c2ccc(O)c(O)c2)oc2ccccc12	u	14µM*	x	-9	10%
Cc1ccc(C)c(NC(=O)Cn2c(=O)n(Cc3cccs3)c(=O)c3cccnc32)c1	0%	13%	-9%	x	-1%
O=C(Nc1cccc(Cl)c1)Nc1nnc(CSCCOc2ccc(Cl)cc2)s1	u	-2%	-10%	2	7.9µM*
O=C(NCCc1ccccc1)c1ccc(=O)oc1	-4%	-3%	-2%	3	-2%
CCCn1c(SCC(O)c2cccc(OC)c2)nc2ccccc21 (configuration not stated)	-6%	-1%	-27%	x	2%
CCc1ccccc1NC(=O)CCNS(=O)(=O)c1ccc2c(c1)CCN2C(=O)C1CC1	-10%	-5%	u	x	2%
CCCCSCCCNC(=O)c1cc(-c2cccnc2)nc2ccc(S(=O)(=O)N3CCC(C)CC3)cc12	-5%	-2%	-8%	x	-2%
Cc1cc(C)cc(Nc2cc(C(=O)NCc3ccccc3)c3ccccc3n2)c1	3.5µM*[quencher]	-13%	-23%	x	u
CCN1CCc2c(sc(NC(=O)c3ccc(S(=O)(=O)N(CC)c4ccccc4)cc3)c2C(N)=O)C1	x	x	28µM*	x	x
Cc1ccc(NC(=O)CSc2nc(-c3cccs3)cc(C(F)(F)F)n2)cc1C	-15%	u	-13%	x	u
CCCCCCCCCCCCC/C=C/[C@@H](O)C(CO)NC(C)=O (some centres not stated)	-8%	-2%	x	-2	-6%
Cc1cccc(N2NC(=O)/C(=C/c3ccc(-c4ccc(Cl)c(C(=O)O)c4)o3)C2=O)c1	u	7.1µM*	-22%	9	u
Cc1ccc(C(=O)N/N=C/c2ccc(-c3cccc(Cl)c3)o2)cn1	u	-14%	-4%	0	1%
S=C(NCCc1ccccc1)Nc1ccc(Nc2ccccc2)cc1	16µM*[quencher]	u	-18%	0	u
COc1ccc2[nH]c(O)c(N=NC(=N)N)c2c1	-8%	u	0%	0	u
CC(=O)NN1C(=O)/C(=C\c2ccc(Br)o2)SC1=S	-25%	25µM*	-6%	-15	11%
COc1cc(/C=C(\C#N)c2nc3ccc(C)cc3[nH]2)cc([N+](=O)[O-])c1O	8.9µM*[quencher]	2µM*	u	-8	-1%
O=C(N/N=C/c1cc(Cl)cc([N+](=O)[O-])c1O)NC12CC3CC(CC(C3)C1)C2	u	13µM*	-13%	3	3%
CCN1C(=O)/C(=C2/C=Cc3ccccc3N2C)OC1=S	-15%	3.2µM*	-15%	2	-4%
COc1cccc([C@@H]2Oc3ccc(OC)cc3/C(=N/O[C@@H](C)CN3CCCc4nc(C)c(C)cc43)[C@@H]2O)c1	-14%[11.6 µM]	-11%[11.5 µM]	x	1	-3%[11.6 µM]
COCCCNc1oc(-c2ccc(COc3ccccc3C)o2)nc1C#N	u	u	-6%	x	u
CCc1ccccc1NC(=O)C1(C)Cc2ccccc2C(=O)O1 (configuration not stated)	-3%	-1%	-22%	x	-2%
CCOC(=O)C1=C(C)N(CC(C)C)C(=O)/C1=C\c1ccc(OCC(=O)Nc2ccccc2)cc1	-16%	u	-29%	2	-3%
Clc1ccc(-c2csc(N/N=C/c3ccc4c(c3)OCO4)n2)cc1	11µM*[quencher]	8.9µM*	-4%	-3	-2%
SMILES	Tau fluor cs	Tau ThT inhib	USP1-UAF1 inh	Coupling enz	Tau FP inhib
Cc1nc2ncccn2c1-c1csc(Nc2ccc(N(C)C)cc2)n1	u	13µM*	-5%	-7	-2%
CCc1ccccc1NS(=O)(=O)c1ccc2[nH]cc(C(=O)NC3CCCC3)c(=O)c2c1	u	6%	2%	1	13µM*
C[C@@H]1C[C@H](OC(=O)c2ccccc2O)CC(C)(C)C1	x	x	x	2	x
CCOC(=O)C1CCCN(C(=O)c2nn(-c3ccc(C)cc3)c(=O)c3c2c2ccccc2n3C)C1 (configuration not stated)	-13%	-8%	5%	x	1%
Cc1cc(C(=O)N/N=C/c2cc(Cl)cc([N+](=O)[O-])c2O)c2ccccc2n1	u	7.1µM*	-23%	-3	14%
CCOc1cc2c3c(c1)C(C)=CC(C)(C)N3C(=O)C2=O	-21%	u	-7%	-1	-5%
N#Cc1c(/N=C/c2cccs2)sc2c1CCC2	-23%	2.8µM*	-20%	-4	-3%
O=C(CNc1cccc(C(F)(F)F)c1)N/N=C/c1cn(-c2ccccc2)nc1-c1ccccc1	u	0%	-2%	-4	8.9µM*
CCCCc1ccc(-n2nc3cc(C)c(NC(=O)Cc4ccccc4)cc3n2)cc1	40µM*[quencher]	32µM*	7%	x	u
CC1=C(C)/C(=N\OC(=O)/C=C/c2ccccc2)C=CC1=O	-21%	13µM*	-21%	x	u
CC1(C)CC(=O)C=C(NC2=CC3OC(c4ccccc4)OCC3OC2=O)C1 (configuration not stated)	-7%	18µM*	-8%	1	u
CCN(CC(=O)Nc1ccccc1C(F)(F)F)C(=O)c1ccc(N2CCCC2=O)cc1	x	x	-7%	x	x
O=C1CC(N2CCOCC2)=NN1c1ccc([N+](=O)[O-])cc1	u	7.1µM*	u	-7	2%
CN(Cc1ccccc1)C(=O)COc1cc(Cl)ccc1Cl	x	x	-30%	1	x
COc1cc(N2CCCC2)c(OC)cc1/C=C(/C#N)c1ccc(Br)cc1	u	u	-14%	-1	9%
